Assay outcomes: PubChem, National Center for Advancing Translational Sciences (NCATS)
mIDH1 inhibitor – inhibitors of human mutant IDH1 R132H; O75874; IDH1-R132H enzyme, NADPH consumption, diaphorase/resazurin fluorescence; Potency, µM (top dose mostly 76.6 µM), usual class: inhibitors; 390,000 tested, 0.093% active; AID 602179; note: nearly all actives have a fitted effect of over 65% in size
Target sequence (O75874 whole entry R132H, stated change not applied): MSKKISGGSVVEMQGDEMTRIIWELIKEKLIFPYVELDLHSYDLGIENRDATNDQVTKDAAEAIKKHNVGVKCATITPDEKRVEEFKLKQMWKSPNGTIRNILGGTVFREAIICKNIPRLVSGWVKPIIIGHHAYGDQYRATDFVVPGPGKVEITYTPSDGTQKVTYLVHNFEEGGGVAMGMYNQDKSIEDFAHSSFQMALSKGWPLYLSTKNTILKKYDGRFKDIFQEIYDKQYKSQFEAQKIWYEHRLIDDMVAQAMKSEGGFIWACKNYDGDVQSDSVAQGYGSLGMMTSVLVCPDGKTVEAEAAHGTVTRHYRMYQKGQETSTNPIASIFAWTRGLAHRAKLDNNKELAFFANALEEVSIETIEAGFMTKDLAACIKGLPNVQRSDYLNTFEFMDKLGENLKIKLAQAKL
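IDH1-R132H (0.5 ug/mL) preincubated 30 min with compound, then NADPH (0.016 mM) and alpha-KG (2 mM) added; 80 min at RT, pH 7.5. Remaining NADPH coupled via diaphorase/resazurin to fluorescence (540/590 nm); concentration-response curves normalized to no-enzyme control.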
Nrf2 ARE act – Nrf2 pathway activation; AREc32 ARE-luciferase reporter (MCF7-derived line), luminescence, 24 h; Potency, µM (series often up to 46.1 µM), usual class: activators; 410,000 tested, 0.31% active; note: nearly all actives have a fitted effect of over 65% in size
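AREc32 cells carrying an ARE-driven firefly luciferase reporter were seeded at 1000 cells/well in OPTI-MEM with 5% FBS, then exposed to compound for 24 hr at 37 deg C. Luminescence was read with Steady-Glo after 30 min at RT.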
A549 tox – kills or reduces viability of A549 cells in Nrf2 counter-screen; AID 504648; Potency, µM (titrated, usually from 46 µM), hits mostly inhibitors; 390,000 tested, 0.16% active; A549 ARE-Fluc cells, CellTiter-Fluor viability, 18-24 h
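Cytotoxicity counterscreen: CellTiter-Fluor fluorescence was measured in A549 ARE_Fluc cells after 18-24 h of compound exposure in a concentration series. The subsequent BugLite luminescent read reports ARE-luciferase activity.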
Nrf2 block – inhibitors of Nrf2 signaling; Potency, µM (top dose mostly 46 µM), usual class: inhibitors; A549 ARE-Fluc reporter, luciferase luminescence, 18-24 h; 360,000 tested, 2.1% active; note: nearly all actives have a fitted effect of over 60% in size
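Concentration-response testing used A549 ARE_Fluc cells at 5000 cells/well. Following an 18-24 h compound incubation, viability was read by fluorescence (Ex 405/Em 525) and luciferase output by luminescence.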
ELG1 DNA repair – blocks ELG1-dependent DNA repair in HEK293T cells | HEK293T ELG1-luciferase reporter, luminescence, 16 h; DNA damage induced by 5-fluorouridine | Potency, µM (doses to about 46.1 µM), actives largely listed as inhibitors | 330,000 tested, 2.3% active | AID 504467; note: nearly all actives have a fitted effect of over 55% in size
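Step one: seed 2,000 cells per well. Step two: pin-transfer compound or DMSO alongside 5-fluorouridine. Step three: incubate 16 hr, 37 °C, 5% CO2. Step four: add ONE-Glo, wait 30 min, read luminescence.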
Each line names hits and unclear results; the compound was inactive in the other large screens. Rows were chosen to be rich in hits. Some 3.8% of all compounds tested hit in one or more screens of this group. Calls come from the whole dose curve; as a rule, active = well fitted curve in the direction sought with a large enough effect; inconclusive = small, poorly fitted or top-dose-only effect, or another doubt; inactive = no such curve, though single readings can be large; an effect the other way counts as inactive or inconclusive.

CC(=O)Nc1ncc(N=Nc2cccc(C(F)(F)F)c2)s1	Nrf2 ARE act inconclusive, A549 tox 12µM
C=C1C(=O)O[C@H]2[C@H]1[C@H](OC(=O)/C(C)=C\C)C[C@]1(CO1)[C@@H]1[C@H](OC(C)=O)C=C(C)[C@]21O	Nrf2 ARE act 16µM (no result: ELG1 DNA repair)
O=C(NCc1ccccc1Cl)c1nnc(Cc2ccc(Cl)cc2)o1	none (no result: ELG1 DNA repair)
COc1ccc(CCNC(=S)N2CCC(C(=O)c3ccc(F)cc3)CC2)cc1OC	Nrf2 block 16µM, ELG1 DNA repair 9.2µM
COc1ccc(S(=O)(=O)N(C(=O)c2ccncc2)c2ccc3oc4c(c3c2)CCCC4)cc1	A549 tox inconclusive, Nrf2 block inconclusive, ELG1 DNA repair inconclusive
O=C(Nc1cccc(Cl)c1)C1CCCN(S(=O)(=O)c2ccc(F)cc2)C1 (stereo not drawn)	A549 tox inconclusive, ELG1 DNA repair inconclusive (no result: Nrf2 block)
N#CCSc1nccc(/C=C/c2ccccc2)n1	Nrf2 ARE act 11µM, Nrf2 block inconclusive, ELG1 DNA repair inconclusive
Cc1nc(NC(=O)c2ccccc2)sc1-c1csc(NCc2ccco2)n1	ELG1 DNA repair 15µM
COc1ccc(OC2CCN(S(=O)(=O)c3ccc(F)cc3)CC2)cc1	none
COc1cc(-c2c(C#N)c(N)nc(SCc3ccncc3)c2C#N)cc(OC)c1OC	ELG1 DNA repair 11µM
COc1ccc(CN(C)C(=O)/C=C/c2ccc(S(=O)(=O)N3CCOCC3)cc2)cc1F	Nrf2 block inconclusive, ELG1 DNA repair 23µM
Cc1cccc(NC(=O)CNC(=O)CN2C(=O)NC3(CCc4ccccc43)C2=O)c1C (stereo not drawn)	none
Cc1nc2c(N)nn(C)c2nc1C	none (no result: A549 tox, Nrf2 block, ELG1 DNA repair)
CCN(CC)S(=O)(=O)c1ccc(NC(=O)c2cc(=O)[nH]c3ccccc23)cc1	ELG1 DNA repair inconclusive
O=C(O)CCn1nnc(-c2cccs2)n1	none
Cc1ccc(NC(=O)c2ccc3c(c2)OCO3)cc1S(=O)(=O)N1CCOCC1	A549 tox inconclusive, ELG1 DNA repair 18µM
CC(OC(=O)/C=C/c1ccco1)C(=O)NC1CCCCC1C (stereo not drawn)	Nrf2 block 13µM
Cn1c(NCc2ccco2)nc2c1c(=O)n(Cc1ccc(Cl)cc1Cl)c(=O)n2C	Nrf2 block 18µM, ELG1 DNA repair inconclusive
COC(=O)c1ccsc1NC(=O)CCS(=O)(=O)c1ccc(Cl)cc1	Nrf2 ARE act 15.8µM
CC(/C=N/NC(=O)CSc1nc2ccccc2n1C)=C\c1ccco1	Nrf2 ARE act 12.6µM
CCOC(=O)C1CCCN(C(=O)CN2C(=O)/C(=C/c3ccc(OC)cc3)Oc3ccccc32)C1 (stereo not drawn)	Nrf2 block inconclusive, ELG1 DNA repair 23µM
CC(C)(C)c1ccc(C(=O)Nc2onc3c2CCCC3)cc1	none (no result: ELG1 DNA repair)
CC1CCC(C(=O)NC(C(=O)OCC(=O)c2ccc(Br)cc2)C(C)C)CC1 (stereo not drawn)	Nrf2 block inconclusive (no result: ELG1 DNA repair)
N#C/C(=C\c1ccc(-c2ccccc2[N+](=O)[O-])o1)C(=O)Nc1nc(-c2cccs2)cs1	Nrf2 block inconclusive, ELG1 DNA repair 21µM
CCOC(=O)c1c(C)nc2c(c1-c1ccc(OC)cc1)C(=O)CC(C)(C)C2	ELG1 DNA repair inconclusive
COC(=O)c1c(NC(=O)/C=C/c2ccco2)sc2c1CCC2	Nrf2 ARE act 1.4µM
COc1ccc(CCNC(=O)c2ccc(CN3CCC(Cc4ccccc4)CC3)cc2)cc1OC	none
c1cncc(-c2csc(-c3cccnc3)n2)c1	Nrf2 block inconclusive
CC(CNC(=O)C1CCN(C(=O)N2CCOc3ccc(Cl)cc32)CC1)c1ccccc1 (stereo not drawn)	Nrf2 block inconclusive (no result: ELG1 DNA repair)
CC1C/C(=C/c2ccncc2)C(=O)/C(=C/c2ccncc2)C1 (stereo not drawn)	mIDH1 inhibitor inconclusive, A549 tox inconclusive, Nrf2 block inconclusive, ELG1 DNA repair 21µM
COc1ccc([N+](=O)[O-])cc1NC(=O)Nc1ccc(OC)c(OC)c1	ELG1 DNA repair 15µM
